Several values for one entry are separate records, joined by “and”; a condition that tells them apart may be missing. Equal entries are not always repeated. Results filed as inconclusive are left out. Activity calls are given as the source filed them. How the source made its calls, unless noted: active means hit-call score of the fitted dose curve at least 0.9, where 1 is the maximum; inactive means score below 0.9.

Read-out in assay [1]: E-selectin (Homo sapiens) (UniProt P16581)
Nature of the assay: BSK_SAg_Eselectin: BioMAP Diversity Plus: SAg Assay for Eselectin Biomarker Activity (AID 2283091). The following applies: primary human HUVEC with PBMC; actives raise or lower the signal. In outline: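 Co-culture: HUVEC + PBMC. Dose compound; 24 h. ELISA for E-selectin. Bidirectional fit vs DMSO.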

Read-out in assay [2]: Monokine induced gamma interferon (MIG), CXCL9 (gene 4283)
Nature of the assay: BSK_SAg_MIG: BioMAP Diversity Plus: SAg Assay for Monokine induced gamma interferon (MIG) Biomarker Activity (AID 2283092). The following applies: primary human HUVEC with PBMC; actives raise or lower the signal. Put shortly: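 ELISA readout of MIG/CXCL9; primary human umbilical vein endothelial cells co-cultured with peripheral blood mononuclear cells; 24 h post-dose; gain/loss fit vs DMSO baseline.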

Read-out in assay [3]: Interleukin-8 (IL8), CXCL8 (gene 3576)
The experiment in a line: BSK_SAg_IL8: BioMAP Diversity Plus: SAg Assay for Interleukin-8 (IL8) Biomarker Activity (AID 2283094). As to conditions: primary human HUVEC with PBMC; actives raise or lower the signal. In outline: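 ELISA read-out of IL-8 in a primary human vascular co-culture (umbilical vein endothelium plus PBMC), taken 24 h after compound addition. Values derive from bidirectional fits against DMSO negative controls.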

A short description of assay [4]: BSK_SAg_Proliferation: Cell Proliferation Assessment in the BioMAP Diversity Plus: SAg Assay (AID 2283095).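 Further: relative cell number as total protein by SRB absorbance in sub-confluent culture.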 As to conditions: primary human HUVEC with PBMC. Put shortly: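 Cells (endothelium plus PBMC, human primary) were dosed with chemical, cultured 96 h, fixed in 10% TCA and stained with 0.1% SRB. Absorbance at 560 nm gave relative protein, fitted bidirectionally relative to DMSO.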

Assay [5] can be described thus: BSK_SAg_SRB: Viability Assessment in the BioMAP Diversity Plus: SAg Assay (AID 2283096).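 Further: cells read one day after compound addition; hits may be either gain or loss of signal compared with DMSO.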 As to conditions: primary human HUVEC with PBMC. In outline:
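Total protein by sulforhodamine B staining, 24 h after dosing, in HUVEC–PBMC co-culture; DMSO-referenced bidirectional fitting.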

The nature of assay [6]: BSK_SAg_PBMCCytotoxicity: PBMC Cytotoxicity Assessment in the BioMAP Diversity Plus: SAg Assay (AID 2283093).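 Further: PBMC viability measured as Alamar Blue reduction fluorescence at 546/580 nm; fitted both ways against DMSO so a hit may be loss or gain of signal.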 The following applies: primary human HUVEC with PBMC. In outline:
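Compound added to 75,000 PBMC/well for 1 h; SEB and TSST-1 then added at 20 ng/mL final each; 90 h incubation; Alamar Blue 6 h; read 546/580 nm ex/em. Activity fitted bidirectionally relative to DMSO baseline.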

Assay [7] addresses human CYP2C9, CYP2C9 (gene 1559) (UniProt P11712). The experiment in a line: NVS_ADME_hCYP2C9: NovaScreen (NVS) CYP450-related Enzyme Activity (ADME) Assay for human CYP2C9 (AID 2283108; active means hit-call score of the fitted dose curve at least 0.9, where 1 is the maximum). Put shortly:
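Fluorescence readout of CYP2C9 activity (SF9-expressed human enzyme) at 0.75 h. The primary screen used 10 uM in duplicate, with concentration-response follow-up for actives; acetonitrile was the negative control.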

The target in assay [8] is Cytochrome P450 2C19 (Homo sapiens) (UniProt P33261). The experiment in a line: NVS_ADME_hCYP2C19: NovaScreen (NVS) CYP450-related Enzyme Activity (ADME) Assay for human CYP2C19 (AID 2283113; active means hit-call score of the fitted dose curve at least 0.9, where 1 is the maximum;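 on AC50: potency for inhibition seen as loss of fluorescent signal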). In outline: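 Fluorescence intensity was measured 1 hour after chemicals were added to insect-cell-derived recombinant CYP2C19 with fluorogenic substrate. Decreased signal versus acetonitrile control was taken as reduced enzyme activity; initial testing used 10 uM in duplicate.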

Assay [9] addresses rat CYP1A2, Cyp1a2 (gene 24297) (UniProt P04799). The experiment in a line: NVS_ADME_rCYP1A2: NovaScreen (NVS) CYP450-related Enzyme Activity (ADME) Assay for rat CYP1A2 (AID 2283115; active means hit-call score of the fitted dose curve at least 0.9, where 1 is the maximum). Put shortly: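 Cell-free recombinant rat enzyme with fluorogenic substrate, read by fluorescence intensity 1 hour after dosing. Loss of signal versus acetonitrile negative control; primary screen at 10 uM in duplicate, actives followed in concentration series.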

Assay [10] concerns the target human CYP2B6, CYP2B6 (gene 1555) (UniProt P20813). Nature of the assay: NVS_ADME_hCYP2B6: NovaScreen (NVS) CYP450-related Enzyme Activity (ADME) Assay for human CYP2B6 (AID 2283101; active means hit-call score of the fitted dose curve at least 0.9, where 1 is the maximum). Put shortly:
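Fluorescence-based enzyme activity of recombinant human CYP2B6, measured 1 h post-dose against acetonitrile vehicle baseline. Screened at a single concentration of 10 uM in duplicate before concentration-response follow-up.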

Assay [11] addresses human CYP1A2, CYP1A2 (gene 1544) (UniProt P05177). The experiment in a line: NVS_ADME_hCYP1A2: NovaScreen (NVS) CYP450-related Enzyme Activity (ADME) Assay for human CYP1A2 (AID 2283102; active means hit-call score of the fitted dose curve at least 0.9, where 1 is the maximum;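 further: potency for inhibition since loss of fluorescence marks reduced CYP1A2 activity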). In outline:
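rec. hCYP1A2 (insect cells), cell-free; fluorogenic substrate; 0.5 h; FI read. Baseline = acetonitrile; signal loss = inhibition. 10 uM duplicate primary → conc. series for actives.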

Assay [12] addresses Cytochrome P450 3A4 (Homo sapiens) (UniProt P08684). The experiment in a line: NVS_ADME_hCYP3A4: NovaScreen (NVS) CYP450-related Enzyme Activity (ADME) Assay for human CYP3A4 (AID 2283110; active means hit-call score of the fitted dose curve at least 0.9, where 1 is the maximum). Put shortly: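 Compounds were first screened in duplicate at 10 uM against recombinant CYP3A4 produced in insect cells, then actives were run in concentration series. Enzyme activity was measured by fluorescence after 0.33 hour, with acetonitrile as baseline.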

Chain of E-selectin (Homo sapiens) (P16581 whole entry, looked up): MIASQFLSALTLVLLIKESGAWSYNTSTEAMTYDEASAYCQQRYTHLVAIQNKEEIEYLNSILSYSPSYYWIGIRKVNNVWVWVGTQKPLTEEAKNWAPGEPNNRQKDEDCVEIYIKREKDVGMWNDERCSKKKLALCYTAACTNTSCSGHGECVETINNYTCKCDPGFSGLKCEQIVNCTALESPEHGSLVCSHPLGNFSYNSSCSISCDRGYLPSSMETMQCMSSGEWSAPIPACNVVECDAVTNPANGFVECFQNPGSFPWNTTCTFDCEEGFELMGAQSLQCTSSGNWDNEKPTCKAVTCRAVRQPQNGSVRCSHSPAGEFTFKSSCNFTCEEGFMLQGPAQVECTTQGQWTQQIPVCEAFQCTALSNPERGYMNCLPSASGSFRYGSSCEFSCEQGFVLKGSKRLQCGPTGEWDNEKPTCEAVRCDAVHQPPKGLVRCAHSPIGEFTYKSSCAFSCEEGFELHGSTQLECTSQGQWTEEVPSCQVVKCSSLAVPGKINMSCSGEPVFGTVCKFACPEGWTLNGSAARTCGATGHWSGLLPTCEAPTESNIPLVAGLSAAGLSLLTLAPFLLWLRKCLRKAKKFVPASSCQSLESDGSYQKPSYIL
Chain of human CYP2C9, CYP2C9 (gene 1559) (P11712 whole entry, looked up): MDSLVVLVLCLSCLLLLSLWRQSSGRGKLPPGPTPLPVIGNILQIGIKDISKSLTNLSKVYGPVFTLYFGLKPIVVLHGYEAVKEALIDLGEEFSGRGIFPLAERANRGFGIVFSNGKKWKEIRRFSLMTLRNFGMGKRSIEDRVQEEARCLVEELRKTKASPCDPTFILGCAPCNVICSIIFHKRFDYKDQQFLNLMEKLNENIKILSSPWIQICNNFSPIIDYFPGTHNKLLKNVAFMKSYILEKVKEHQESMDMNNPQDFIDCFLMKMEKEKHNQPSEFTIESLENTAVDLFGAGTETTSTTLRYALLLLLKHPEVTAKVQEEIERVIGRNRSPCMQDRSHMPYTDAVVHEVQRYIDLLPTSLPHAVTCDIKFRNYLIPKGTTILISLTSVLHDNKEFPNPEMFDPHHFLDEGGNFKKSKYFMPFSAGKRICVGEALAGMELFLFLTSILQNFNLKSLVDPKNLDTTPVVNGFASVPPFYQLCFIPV
Chain of rat CYP1A2, Cyp1a2 (gene 24297) (P04799 whole entry, looked up): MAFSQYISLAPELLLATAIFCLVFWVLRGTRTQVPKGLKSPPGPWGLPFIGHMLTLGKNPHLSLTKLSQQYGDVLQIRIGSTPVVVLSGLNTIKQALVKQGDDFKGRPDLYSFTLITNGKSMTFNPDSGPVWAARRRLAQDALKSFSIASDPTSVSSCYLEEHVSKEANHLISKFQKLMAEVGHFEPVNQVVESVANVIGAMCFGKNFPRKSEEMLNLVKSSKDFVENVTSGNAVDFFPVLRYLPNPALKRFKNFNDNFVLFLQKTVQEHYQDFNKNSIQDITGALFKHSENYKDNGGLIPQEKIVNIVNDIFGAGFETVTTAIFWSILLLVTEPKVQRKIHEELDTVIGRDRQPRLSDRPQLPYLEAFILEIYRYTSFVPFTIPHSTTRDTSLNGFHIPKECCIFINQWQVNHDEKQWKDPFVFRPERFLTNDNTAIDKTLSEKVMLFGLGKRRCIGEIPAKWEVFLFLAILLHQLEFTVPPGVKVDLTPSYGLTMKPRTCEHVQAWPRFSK
Chain of human CYP1A2, CYP1A2 (gene 1544) (P05177 whole entry, looked up): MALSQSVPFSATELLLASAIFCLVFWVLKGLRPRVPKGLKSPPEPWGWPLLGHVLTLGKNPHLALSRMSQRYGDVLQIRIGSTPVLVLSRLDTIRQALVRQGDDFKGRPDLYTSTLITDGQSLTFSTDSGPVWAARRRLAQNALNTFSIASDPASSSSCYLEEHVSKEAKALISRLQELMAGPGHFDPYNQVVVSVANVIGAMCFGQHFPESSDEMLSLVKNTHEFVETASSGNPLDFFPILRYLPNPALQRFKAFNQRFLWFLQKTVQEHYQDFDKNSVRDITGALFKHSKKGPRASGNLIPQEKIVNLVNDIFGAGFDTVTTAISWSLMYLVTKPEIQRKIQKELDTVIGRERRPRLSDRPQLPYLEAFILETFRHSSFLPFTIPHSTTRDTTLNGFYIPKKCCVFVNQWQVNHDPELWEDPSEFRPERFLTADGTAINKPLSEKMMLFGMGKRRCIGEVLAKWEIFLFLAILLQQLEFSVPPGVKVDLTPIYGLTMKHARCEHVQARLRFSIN
Chain of Cytochrome P450 3A4 (Homo sapiens) (P08684 whole entry, looked up): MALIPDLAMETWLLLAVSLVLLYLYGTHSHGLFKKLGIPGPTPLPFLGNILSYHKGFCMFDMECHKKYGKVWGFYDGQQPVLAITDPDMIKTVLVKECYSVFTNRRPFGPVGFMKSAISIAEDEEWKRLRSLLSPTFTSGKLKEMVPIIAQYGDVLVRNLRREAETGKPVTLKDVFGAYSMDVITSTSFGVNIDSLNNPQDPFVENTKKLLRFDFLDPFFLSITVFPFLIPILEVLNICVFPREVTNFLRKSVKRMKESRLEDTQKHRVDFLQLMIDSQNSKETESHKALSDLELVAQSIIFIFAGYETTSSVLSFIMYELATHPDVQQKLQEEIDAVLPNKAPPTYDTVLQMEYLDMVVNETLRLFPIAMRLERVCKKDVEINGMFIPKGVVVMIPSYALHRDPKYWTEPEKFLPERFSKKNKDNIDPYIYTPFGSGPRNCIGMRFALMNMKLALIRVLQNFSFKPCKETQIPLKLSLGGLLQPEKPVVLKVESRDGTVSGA
Chain of human CYP2B6, CYP2B6 (gene 1555) (P20813 whole entry, looked up): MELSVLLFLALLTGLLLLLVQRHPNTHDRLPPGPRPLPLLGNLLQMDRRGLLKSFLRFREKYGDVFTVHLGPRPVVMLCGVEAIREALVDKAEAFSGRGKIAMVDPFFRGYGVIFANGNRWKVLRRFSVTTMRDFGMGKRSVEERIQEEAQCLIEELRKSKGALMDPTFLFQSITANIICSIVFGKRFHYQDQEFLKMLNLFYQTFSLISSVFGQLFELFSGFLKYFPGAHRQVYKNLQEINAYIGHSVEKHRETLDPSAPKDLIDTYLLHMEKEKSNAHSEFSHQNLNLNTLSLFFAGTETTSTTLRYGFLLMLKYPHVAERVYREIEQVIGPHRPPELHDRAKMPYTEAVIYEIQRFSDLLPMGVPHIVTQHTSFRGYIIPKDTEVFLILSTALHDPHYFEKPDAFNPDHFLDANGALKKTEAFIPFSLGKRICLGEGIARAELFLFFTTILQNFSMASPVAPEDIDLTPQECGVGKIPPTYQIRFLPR

For `C=CC(=O)OCC(F)(F)C(F)F`, the AC50 in assay [1] was 30.4 µM (active) and 17.6 µM (active); in assay [2], 53.5 µM (active) and 45.4 µM (active); in [3], 20.7 µM (active) and 9.88 µM (active); in [4], 13.4 µM (active) and 6.25 µM (active). The result in assay [5] was inactive.
With `CCCCN(CCCC)N=O`, the outcome in [1], in [2], in assay [3], in [4] and in assay [5] was inactive.
For `CCOP(=S)(OCC)SCn1nnc2ccccc2c1=O`, the AC50 is 15.9 µM (active) in [1], 1.43 µM (active) in assay [7] and 3.57 µM (active) in assay [8]. Moreover, the outcome in [2], in assay [6], in assay [3], in assay [4] and in [5] was inactive.
In the case of `FC(F)(F)C(F)(C(F)(F)F)C(F)(F)C(F)(F)CC1CO1` (stereo not drawn), the result in [1], in [2], in [3], in assay [4] and in [5] was inactive.
`c1ccc2c(c1)sc1ccccc12`: the outcome in assay [1], in assay [2], in assay [6], in [3], in assay [4] and in assay [5] was inactive. Moreover, in [9], the result was inactive.
On to `CCOP(=S)(Oc1ccc([N+](=O)[O-])cc1)c1ccccc1` (stereo not drawn), for which the result in [1], in assay [2], in assay [6], in assay [3] and in assay [5] was inactive. Besides, the AC50 was 22.6 µM (active) in assay [4]; 4.41 µM (active) in assay [10]; 5.08 µM (active) in assay [11]; 5.15 µM (active) in [7]; 3.84 µM (active) in assay [12]; 0.198 µM (active) in [8].
For `ClC(Cl)(Cl)c1ccccc1`, the outcome in assay [1], in assay [2], in assay [3], in [4] and in [5] was inactive.
In the case of `COP(=O)(O)OC`, in assay [1], the AC50 was 0.0643 µM (active). Also, the result in [2], in assay [3], in assay [4] and in [5] was inactive.
For `CCN(CC)c1ccccc1`, the result in assay [1], in [2], in assay [3], in assay [4] and in [5] was inactive.
On to `CCCCOCCOP(=O)(OCCOCCCC)OCCOCCCC`, for which the outcome in assay [1], in [2], in assay [6], in [3], in assay [4] and in assay [5] was inactive. Further, the outcome in assay [8] was inactive.
With `O=C(O)C(F)(F)OC(F)(F)C(F)(F)OC(F)(F)C(=O)O`, the result in assay [1], in assay [2], in assay [3], in assay [4] and in assay [5] was inactive.
As to `CCCCC(CC)COC(=O)c1c(Br)c(Br)c(Br)c(Br)c1C(=O)OCC(CC)CCCC` (stereo not drawn), the result in assay [1], in assay [2], in assay [3], in assay [4] and in assay [5] was inactive.
In the case of `CC(Cl)CN(C)C` (stereo not drawn), the AC50 in [1] and in [4] was 20 µM (active) in each case. Moreover, the result in [2], in [3] and in assay [5] was inactive.
As for `Cc1ccc(O)cc1C`, the result in assay [1], in assay [2], in assay [3], in assay [4] and in assay [5] was inactive.
On to `CC(C)(C)c1ccccc1OP(=O)(Oc1ccccc1)Oc1ccccc1`, for which the AC50 is 20 µM (active) in [1]; 34.6 µM (active) in assay [2]; 20 µM (active) in assay [3]; 10.8 µM (active) in assay [4]; 30.7 µM (active) in [5].

(Values after PubChem BioAssay (EPA / NIEHS).)
